Hits are enriched below; roughly 1.4% of the tested compounds scored in any of these assays.
hERG WT inh: blocks the wildtype human KCNH2 potassium channel. U2OS, BacMam KCNH2, thallium flux FluxOr; active compounds read low. activity change, % at 1.84 µM. 340,000 tested, 0.37% active;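 active means maximum activity change below -70%; inconclusive means maximum activity change between -70% and -50%; inactive means maximum activity change above -50%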
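U2OS cells were transduced with wild-type KCNH2 virus (2.03 x 10^8 / mL) for 4 h at room temperature, then cultured overnight at 37 C. Thallium flux was read with FluxOr dye. Rate constants were normalized to DMSO controls.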
KCNH2 3.1 inh: KCNH2 3.1 (human) potassium channel inhibition; U2OS KCNH2 3.1, thallium flux FluxOr; active compounds read low; activity change, % (tested at about 1.8 µM); 340,000 tested, 0.95% active; AID 720553;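 active means maximum activity change below -70%; inconclusive means maximum activity change from -70% to -50%; inactive means maximum activity change above -50%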;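 further: thallium influx rate constant from kinetic fluorescence after stimulation buffer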
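Kinetic fluorescence (2 min after stimulation buffer) measures Tl+ influx through KCNH2 3.1 expressed by viral transduction in U2OS cells; the rate constant is normalized against DMSO controls serving as positive and negative references.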
p53 reactivator: mutant p53 re-activation in reporter cells. Potency, µM (highest dose often 92.2 µM), actives largely listed as activators. AID 504706. H1299 p53-A138V BP100-luciferase reporter, luminescence, 24 h. 320,000 tested, 0.063% active; further: nearly all actives have a fitted effect of over 45% in size
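p53-null H1299 cells stably carrying temperature-sensitive p53-A138V and a BP100-luciferase reporter were pinned with compounds (4-point, 1:5 series) and held 24 hrs at 37 deg C. Luminescence was read 10 min after detection reagent.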
S-ASM inh: blocks human secretory acid sphingomyelinase. P17405. placental ASM, HMU-PC fluorogenic substrate, 60 min. Potency, µM (highest dose often 57.5 µM), hits mostly inhibitors. 340,000 tested, 0.006% active
Target sequence (P17405 47-631 limits assumed): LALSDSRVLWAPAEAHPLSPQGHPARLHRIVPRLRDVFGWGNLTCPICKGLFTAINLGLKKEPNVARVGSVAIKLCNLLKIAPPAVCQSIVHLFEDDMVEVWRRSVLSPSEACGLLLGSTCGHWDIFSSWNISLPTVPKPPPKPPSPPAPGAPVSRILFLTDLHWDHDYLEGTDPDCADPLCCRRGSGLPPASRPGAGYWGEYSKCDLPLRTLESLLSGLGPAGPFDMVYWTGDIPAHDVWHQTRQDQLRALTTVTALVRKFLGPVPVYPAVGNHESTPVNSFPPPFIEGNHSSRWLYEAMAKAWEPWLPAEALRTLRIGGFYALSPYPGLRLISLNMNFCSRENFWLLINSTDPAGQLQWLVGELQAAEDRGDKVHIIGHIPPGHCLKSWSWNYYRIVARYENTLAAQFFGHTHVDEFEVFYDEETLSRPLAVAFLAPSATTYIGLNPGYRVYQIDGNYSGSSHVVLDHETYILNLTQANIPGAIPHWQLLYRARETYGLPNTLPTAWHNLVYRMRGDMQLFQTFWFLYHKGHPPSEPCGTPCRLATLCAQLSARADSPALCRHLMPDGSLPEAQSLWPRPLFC
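Fluorogenic HMU-PC substrate (9 uM final) is turned over by placental ASM in 60 min at 37 C after a 10 min compound preincubation. Reaction ended by alkaline stop (pH 10), with fluorescence read at 386/447 nm.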
uPA surface inh: inhibitors of cell surface uPA generation; AID 540303; Potency, µM (highest dose often 38.3 µM), usual class: inhibitors; 330,000 tested, 0.31% active; cell surface uPA generation assay, qHTS; active means well fitted inhibition curve with a large enough effect; inconclusive means small, poorly fitted or top-dose-only effect; inactive means no such curve, though single readings can be large or run the other way; tested in mouse RAW 264.7 cells; further: nearly all actives have a fitted effect of over 55% in size
Mm-Cpn inhibitor: inhibitors of Methanococcus maripaludis chaperonin TRiC (MmCpn) | purified Mm-Cpn ATPase, ADP Transcreener TR-FRET | Potency, µM (titrated, usually from 76.9 µM), usual class: inhibitors | 330,000 tested, 0.031% active | AID 504842; further: nearly all actives have a fitted effect of over 80% in size
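Purified archaeal chaperonin (25 nM final) was preincubated with compound for 10 min at 37°C, then ATP (10 uM final) was added for 30 min at 37°C in Tris pH 7.4/KCl/MgCl2/DTT buffer. ADP was quantified by HTRF Transcreener TR-FRET.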
Numbers stand for hits; . = inactive; ? = inconclusive; / = no result shown; ! = a repeat was not active; [ ] = another dose, or the depositor's remark. Unless noted, the call rests on the fitted dose curve; in most records, active means well fitted curve in the direction sought with a large enough effect; inconclusive means small, poorly fitted or top-dose-only effect, or another doubt; inactive means no such curve, though single readings can be large; an effect the other way counts as inactive or inconclusive.

SMILES	hERG WT inh	KCNH2 3.1 inh	p53 reactivator	S-ASM inh	uPA surface inh	Mm-Cpn inhibitor
Cc1cc2c(c(=O)n1Cc1ccccc1)C1O[C@](CCCCN3C(=O)c4ccccc4C3=O)(Cc3cc(C#N)ccc31)O2	/	/	/	/	/	.[15.4 µM]
Cc1cc(-c2ccccc2)nc(=O)[nH]1	-166.9	-192.5	.	.	.	.
COC(=O)c1c(-c2ccc(OC)cc2)sc2ccc(N3CCOCC3)cc12	.	.	.	.	.	50µM
C/C(=N\Nc1nc(C)cc(-c2ccccc2)n1)c1ccc(O)cc1	.	.	/	.	10µM	.
Cc1cc(Br)ccc1NC(=O)CNC(=O)CN(C)Cc1nc2ccccc2c(=O)[nH]1	.	-99	.	.	.	.
CCOc1ccc2nc(N3C(=O)/C(=C/c4ccccc4)NC3=S)sc2c1	.	.	13µM	?	.	.
Cc1ccc(C(=O)CSc2nc(-c3ccccc3)cc(=O)[nH]2)cc1	-91	.	.	.	.	.
CCOc1ccc(Br)cc1S(=O)(=O)Nc1cccc(S(=O)(=O)NC2=NCCC2)c1	.	.	.	.	.	.
COc1cccc(C(=O)NC2CCCN(C3Cc4ccccc4C3)C2)c1OC (stereo not given)	.	.	.	.	.	.
Cc1ccc(S(=O)(=O)N2CCN(CC(=O)N/N=C\c3ccc(O)c(O)c3)CC2)cc1	.	.	.	.	.	.
CCOC(=O)c1c(-c2ccccc2)oc2ccc(OCC(O)CNCCN(C)C)cc12 (stereo not given)	.	.	.	.	.	.
N=c1c(C(=O)NC2CCCCC2)cc2c(=O)n3ccccc3nc2n1CCc1ccccc1	?	-79	.	.	.	.
Cc1ccc(-n2cccn2)c(CN2CCC(CO)(CCc3ccccc3)CC2)c1	.	-96	.	.	.	.
CCOC(=O)C1(CCOc2ccccc2)CCN(Cc2cc(OC)c3c(c2)OCO3)CC1	.	-71	.	.	.	.
Cc1ccc(N(C(C)C(=O)Nc2cc(Cl)ccc2Oc2ccccc2)S(C)(=O)=O)cc1 (stereo not given)	.	-72	.	.	.	.
c1ccc(CSc2nnc3ccc(-c4ccncc4)nn23)cc1	.	.	.	.	.	.
O=C(Nc1ccccc1N1CCN(C(=O)c2ccc(Cl)cc2)CC1)c1cc(Br)ccc1Cl	-121	-101	.	.	.	.
COc1ccc(CCNC(=O)c2ccc(=O)[nH]c2)cc1	.	-71	.	.	.	.
Cc1ccc(C(CC(=O)N2CCNCC2)c2ccccc2)c(O)c1C (stereo not given)	.	-107	.	.	.	.
COc1cc(C(=O)NCc2nc(C)cs2)ccc1OC1CCN(C(C)=O)CC1	.	-76	.	/	.	.
Cc1cc(C)nc(N2CCC(C(=O)NCc3ccccc3F)CC2)n1	.	.	.	.	.	.
CCc1ccc(NC(=O)c2ccc3c(c2)CCN3S(C)(=O)=O)cc1	.	.	/	/	/	/
COc1cccc2oc3cc(C#CC4(O)CCCCC4)ccc3c(=O)c12	/	/	.	.	7.1µM	.
CN1CCN(CC(=O)Nc2sc3c(c2C(=O)Nc2ccccc2)CCCC3)CC1	-91.6	-95.4	.	.	.	.
O=C(Nc1ccccc1)c1ccc2snnc2c1	.	.	.	.	.	.
SMILES	hERG WT inh	KCNH2 3.1 inh	p53 reactivator	S-ASM inh	uPA surface inh	Mm-Cpn inhibitor
CCCn1c(N)c(N(CCOC)C(=O)CCC2CCCCC2)c(=O)[nH]c1=O	.	.	.	.	.	.
CCCCCCCCCCOC(=O)Cn1c(COc2ccc(OC)cc2)[n+](C)c2ccccc21	-116!	-93!	.	?	.	.
O=c1oc2ccccc2c(Nc2cccc(O)c2)c1[N+](=O)[O-]	.	.	.	.	.	.
COc1cc(NC(=O)c2csc(-c3ccncc3)n2)cc(C(=O)Nc2cccc(C(F)(F)F)c2)c1	?	-118	.	.	.	.
CCOC(=O)C1(CCOc2ccccc2)CCN(Cc2ccc(OC)cc2)CC1	-98	-120	/	.	.	/
CSc1ccc(CN(C)C(=O)c2cccc(S(=O)(=O)N3CCN(Cc4ccccc4)CC3)c2)cc1	-122	.	.	.	.	.
COc1ccc(N2CC(O)(c3ccc(OC(F)F)cc3)[N+]3=C2CCCC3)cc1 (stereo not given)	-86	-73	.	.	.	.
Cn1c2cc(B(O)O)sc2c2cnn(Cc3c(F)cccc3Cl)c(=O)c21	/	/	/	/	/	.
O=C(c1ccco1)N1CCN(C(=O)C2CC(=O)N(c3ccc(Cl)cc3)C2)CC1 (stereo not given)	.	-95	.	.	.	.
COc1cc(C(=O)N2CCN(c3ccc(C)cc3C)CC2)cc(OC)c1OC	.	.	.	.	3.2µM	.
COc1ccc(CN(C)C(C)C(=O)Nc2ccc([N+](=O)[O-])cc2Cl)cc1OC (stereo not given)	.	-85	.	.	.	.
CCCCC(=O)NC(c1ccccc1Cl)c1ccc2cccnc2c1O (stereo not given)	.	-97	.	.	?	.
C[C@H]1CN([C@@H](C)CO)C(=O)c2cc(-c3ccccc3F)cnc2O[C@@H]1CN(C)C(=O)NC1CCCCC1	.	.	/	/	/	/
OC(COc1ccc2ccccc2c1)CN1CCN(c2ccc(F)cc2)CC1 (stereo not given)	.	-74.0	.	.	.	.
COc1ccc2nc(N3C(=O)/C(=C/c4ccccc4)NC3=S)sc2c1	.	.	.	.	.	.
CC(=O)N1CCN(c2ccccc2NC(=O)c2cc(Br)ccc2Cl)CC1	.	.	.	.	.	.
O=C(Nc1cc(Cl)ccc1Oc1ccccc1)C1=COCCO1	.	-74	.	.	.	.
Cc1ccc(NC(=O)c2cc3ccccc3oc2=N)cc1	.	.	.	.	.	.
CC(=O)c1cc(F)ccc1OCC(=O)Nc1ccc2c(c1)OCO2	.	.	?	.	.	.
C/C(NC(=O)c1cccc(F)c1)=C1/C(=O)C[C@@H]2[C@H]1C2(C)C	.	.	?	.	.	.
C=CC(=O)Nc1cccc(N(C)c2ccnc(Nc3ccc(N4CCN(C)CC4)cc3)n2)c1	.	.	/	.	10µM	/
O=C1c2ccc3c4c(ccc(c24)C(=O)N1CCCCO)C(=O)N(CCCCO)C3=O	.	.	.	.	2.5µM	.
CCCCCOc1ccc(CSC(=N)N)cc1[N+](=O)[O-]	.	-95.9	.	.	.	.
CN(C)Cc1c(C(=O)N/N=C/c2cccc(OCc3ccc(F)cc3)c2)nnn1-c1nonc1N	.	.	.	.	.	.
Clc1ccc(CN2CCC(c3nc4ccc(Cl)cc4[nH]3)CC2)cc1	-96	-97	.	.	.	.
COc1ccccc1NC(=O)c1cnc(SCC(=O)NCCc2ccccc2)n(C)c1=O	.	.	.	.	.	.
Cc1ccc(N/C(N)=N/c2nc(C)cc(N3CCCCC3)n2)c(C)c1	.	-97	.	.	.	.
Cc1ccc(CCNC(=O)Cn2ncc3c([nH]c4ccccc43)c2=O)cc1	.	.	.	.	.	.
O=C(CSCc1cc(=O)n2nc(C3CC3)sc2n1)Nc1ccccc1Cl	.	.	.	.	.	.

High-throughput results (PubChem)
